From PubChem BioAssay
ERp5 block: inhibitors of human ERp5; Q15084; ERp5 insulin aggregation, absorbance 650 nm, 90 min; inhibition, % at 9.99 µM; 0.05% of 350,000 active; AID 651711;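 active = mean replicate inhibition above about 25%, with every replicate also reaching it, limit read from the data, passing the limit was not always enough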
DENV2 CPE rescue: DENV2-induced cell death inhibition; AID 651640; DENV2-infected cells, cytopathic effect rescue, plate reader; CPE inhibition, % at 9.99 µM; 1.7% of 350,000 active; in the data active = CPE inhibition above about 20%, passing the limit was not always enough; tested in BHK-21 cells
SIRT5 inh: blocks human SIRT5 desuccinylation of peptide; Q9NXA8; Purified SirT5, succinyl-peptide AMC, trypsin-coupled fluorescence; inhibition, % at 15 µM; 1.1% of 330,000 active; AID 652115; in the data active = inhibition above about 15%
Rtt109 HAT inh: C. albicans Rtt109 histone acetyltransferase inhibition. Q5AAJ8. 0.16% of 330,000 active. purified Rtt109/Vps75, ThioGlo CoA-SH fluorescence, 4 h. AID 540336. inhibition, % at 34.9 µM;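 active = inhibition of at least 50% in every replicate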
Target sequence (Q5AAJ8 whole entry, looked up): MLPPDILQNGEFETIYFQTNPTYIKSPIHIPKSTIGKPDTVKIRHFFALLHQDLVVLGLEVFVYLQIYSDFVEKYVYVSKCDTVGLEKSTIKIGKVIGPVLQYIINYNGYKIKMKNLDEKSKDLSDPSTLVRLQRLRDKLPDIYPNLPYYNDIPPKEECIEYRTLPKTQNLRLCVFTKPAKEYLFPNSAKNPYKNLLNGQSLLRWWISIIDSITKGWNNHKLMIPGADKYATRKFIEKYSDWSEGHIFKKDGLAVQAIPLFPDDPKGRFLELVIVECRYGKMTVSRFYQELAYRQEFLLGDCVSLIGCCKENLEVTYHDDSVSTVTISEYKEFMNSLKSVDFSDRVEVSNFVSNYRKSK
PDI inh: blocks human protein disulfide isomerase activity. P07237. PDI insulin aggregation turbidity, A650, 90 min. inhibition, % at 10 µM. 0.052% of 350,000 active. AID 588391;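 active = mean inhibition across replicates of 30% or more, whatever share of single replicates reach that level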
Numbers stand for hits; - = inactive; . = not tested or not shown; ! = not active in a repeat. Hits are enriched below; roughly 2.3% of the tested compounds scored in any of these assays.

SMILES	ERp5 block	DENV2 CPE rescue	SIRT5 inh	Rtt109 HAT inh	PDI inh
COCC#Cc1ccc2c(c1)O[C@H](CN(C)CC1CC1)[C@H](C)CN([C@@H](C)CO)S2(=O)=O	-	-	-	.	.
CCOc1cc(N2CCOCC2)c(OCC)cc1NC(=O)CN1CCN(Cc2ccc3c(c2)OCO3)CC1	-	29	-	-	-
O=S(=O)(Nc1ccc(C(O)(C(F)(F)F)C(F)(F)F)cc1)c1ccc(Cl)c2nonc12	.	.	.	.	34
C[C@@H]1CCCCO[C@H](CN(C)C(=O)Nc2cccc3ccccc23)[C@@H](C)CN([C@H](C)CO)C(=O)c2cc(N(C)C)ccc2O1	-	-	27.0!	.	-
O=C1CN(S(=O)(=O)Cc2ccccc2)C[C@@H]2[C@@H](c3ccc(C#Cc4ccc(F)cc4)cc3)[C@H](CO)N12	-	-	-	.	.
Brc1ccc(-c2ccccc2)cc1	-	62	.	-	.
Clc1nc(Nc2ccccc2)nc(Nc2ccccc2)n1	.	.	.	50	-
C/C=C/c1ccc([C@H]2[C@@H](CNC(=O)CC3CC3)N(C(C)=O)[C@H]2CO)cc1	.	-	.	.	.
Cc1noc(C)c1S(=O)(=O)N(C)C[C@H]1OCCCC[C@H](C)Oc2ccc(NS(=O)(=O)c3cccs3)cc2C(=O)N([C@@H](C)CO)C[C@@H]1C	-	-	-	.	.
CO[C@@H]1CN(C)C(=O)c2ccc(NC(=O)c3nc4ccccc4s3)cc2OC[C@@H](C)NC[C@H]1C	-	-	-	.	.
CCC(C)N1C(=O)N(C)C2NC(=O)NC21 (stereo not given)	-	-	25	-	-
C[C@H](CO)N1C[C@H](C)[C@H](CN(C)Cc2ccc(Cl)c(Cl)c2)Oc2ccc(NC(=O)Cc3ccccc3)cc2CC1=O	-	-	-	.	.
